# Assay outcomes deposited in PubChem BioAssay by National Center for Advancing Translational Sciences (NCATS).
# Rows were chosen to be rich in hits. Some 6.2% of all compounds tested hit in one or more screens of this group.
# HCMV antiviral: human cytomegalovirus inhibition | activity change, negative = inhibition, % at 57.5 µM | 4.5% of 410,000 active | HFF cells, HCMV-luciferase reporter, 72 h; active compounds read low; in the data active = activity change below about -60%; inconclusive = no clear call, values can overlap the other calls; inactive = above about -39%
#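 Compounds were evaluated in HFFs infected with an HCMV luciferase reporter virus (MOI 1 PFU/cell). Luciferase in lysates collected 72 h post infection served as the replication measure.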
# Marburg entry inh: blocks Marburg virus binding to or entry into cells; 1.8% of 300,000 active; Marburg virus pseudotyped entry inhibition, cell reporter; Potency, µM (series often up to 37.8 µM), usual class: inhibitors; calls by dose curve; tested in HEK293 cells
# FMDV inh: foot and mouth disease virus antiviral activity | Potency, µM (top dose mostly 57.9 µM), hits mostly inhibitors | FMDV antiviral cell-based qHTS | 1.2% of 410,000 active; calls by dose curve; tested in HEK293T cells; also: read-out not given here; nearly all actives have a fitted effect of over 45% in size
# LASV entry inh: inhibitors of Lassa virus binding or cell entry. Lassa virus pseudotype entry inhibition, cell reporter. Potency, µM (highest dose often 37.9 µM), usual class: inhibitors. 1.2% of 300,000 active. AID 540256; calls by dose curve; tested in HEK293 cells; also: nearly all actives have a fitted effect of over 50% in size
# A number is an active result; – = inactive; ? = inconclusive; · = no result given; ! = not active in a repeat.
SMILES,HCMV antiviral,Marburg entry inh,FMDV inh,LASV entry inh
O=C(CSC1=NCCS1)Nc1ccc2ccccc2c1,–,–,–,–
OC[C@@H]1CN(Cc2ccccc2)C[C@H](n2cnc3c(NC4CC4)ncnc32)O1,–,·,–,·
O=C(Nc1ccc(S(=O)(=O)N2CCCCC2)cc1)C1CC(=O)N(Cc2ccccc2)C1 (configuration not stated),–,–,–,–
CCCCc1ccc(-c2ccc(C)cc2O)nc1,–,?,–,10µM
NC(N)=NN=C(c1ccc(F)cc1)c1ccc(C(F)(F)F)cc1,-76.7,?,–,10µM
Cc1cc(N2CCC(C)CC2)n2ncc(-c3ccccc3)c2n1,-64,?,?,?
CC(C)N(c1ccccc1)c1ccc(NC(=S)NCCN(C)C)cc1,–,11µM,?,?
O=[N+]([O-])c1cc(S(=O)(=O)NCCN2CCOCC2)ccc1Sc1nnnn1-c1ccccc1,-89,16µM,?,–
O=C(NC12CC3CC(CC(C3)C1)C2)c1ccc([N+](=O)[O-])o1,-70,·,?,·
N=c1c2c(-c3ccccc3)c(-c3ccccc3)n(Cc3ccccc3)c2ncn1CCCn1ccnc1,-74.0,?,–,?
Cc1ccc(OCCCn2c(CO)nc3ccccc32)cc1,–,–,–,–
CNC(=O)c1cncc(C=Cc2c(C)cccc2C)c1,·,·,·,–
CCOC(=O)c1ccc(NC(=O)c2nc[nH]c2C(=O)N[C@@H](CC(C)C)C(=O)OC(C)(C)C)cc1,–,·,–,·
COCCCn1cc(C(=O)c2cc(Br)ccc2O)cc(C#N)c1=O,–,1.6µM,–,?
CC(NCC(=O)Nc1ccccc1C(=O)NC1CC1)c1ccc(Cl)cc1 (configuration not stated),–,·,20µM,·
COc1ccc(CN(Cc2ccco2)C(=O)COc2ccc(Cl)cc2C)cc1,–,–,?,–
CC(C)(CO)N1CCN(C(=S)Nc2ccccc2)CC1,–,·,22.4µM,·
CCn1c(-c2cccnc2)nc2cc(NC(=O)COC)cc(C(=O)N3CCc4ccccc4C3)c21,·,·,–,·
COc1ccc2c(c1)-c1c(ssc1=S)C(C)(C)N2C(=O)CSC1=NCCS1,-80,?,?,–
CCOc1ccc(C(=O)/C=C/c2ccc(SC)cc2)cc1,–,–,–,–
CCCCN(CC)CCCNC(=O)c1nn(-c2ccc(OC)cc2)c(=O)c2c1c1ccccc1n2C,–,–,–,–
CC(=Nc1ccccc1)C1=C(O)C(Cc2cccc(F)c2)NC1=O (configuration not stated),-72,·,–,·
COc1ccc(C2c3[nH]c4ccccc4c3CCN2C(=O)CCC2CCCC2)cc1 (configuration not stated),-82,·,–,?
COC(=O)C1(O)CC(c2ccccc2)C(C(=O)c2ccccc2)N1c1ccc(Br)cc1 (configuration not stated),–,·,·,·
Cc1ccc(N(CC(O)Cn2c3ccccc3c3ccccc32)S(C)(=O)=O)c(C)c1 (configuration not stated),-100.9,16.4µM,?,–
SMILES,HCMV antiviral,Marburg entry inh,FMDV inh,LASV entry inh
c1ccc2c(N3CCCCC3)ncnc2c1,-91.0,–,–,–
O=C(O)c1cnn2c(C(F)(F)F)cc(-c3ccco3)nc12,–,?,–,–
N/C(Cc1ccc([N+](=O)[O-])cc1)=N\OC(=O)c1ccc([N+](=O)[O-])cc1,–,–,–,–
Cn1nc(C(F)(F)F)c2cc(C(=O)Nc3ccc(F)c(Cl)c3)sc21,-75.3,?,?,?
CC(=O)Nc1ccccc1-c1nc(CNC(=O)c2ccc(-c3ccccc3F)cc2)c(C)o1,·,·,–,·
CCN(Cc1ccccc1)S(=O)(=O)c1ccc(C(=O)Nc2nnc(-c3ccccc3OC)o2)cc1,-61,?,–,?
Cc1ccccc1OC1C(=O)N(Cc2ccc3c(c2)OCO3)C1c1sccc1C (configuration not stated),-71,?,–,?
O=C(NCC1CCN(Cc2ccc(F)cc2)CC1)C1CCCN(c2ncnc3c2nc2n3CCCCC2)C1 (configuration not stated),-61,·,–,·
CCOc1ccccc1NC(=O)c1c(NC(=O)Cc2ccc(OC)cc2)sc2c1CCC2,–,·,–,–
O=S(=O)(c1ccc(O)cc1)c1ccc(O)cc1,–,·,–,·
COc1cccc(/C=N/Nc2nc(Nc3ccc([N+](=O)[O-])cc3)nc(N3CCCC3)n2)c1O,?,2µM,–,?
CN=c1scc(C)n1/N=C/c1ccc2c(c1)OCO2,–,?,–,3.5µM
CCc1cc2c(nc1CC)CCN(CC/C(C)=N/OC[C@@H](O)[C@H]1O[C@@H]3OC(C)(C)O[C@@H]3[C@H]1O)C2,·,–,·,·
COC(=O)[C@@H]1CCCN1Cc1ccc2c(c1)CN(Cc1ccc3c(c1)CCO3)CCO2,·,·,–,·
O=C(NN1C(=O)c2ccc(-c3ccc4c(c3)C(=O)N(NC(=O)c3cccnc3)C4=O)cc2C1=O)c1cccnc1,-77,–,–,–
COc1cc(C(CC2=C(c3ccccc3)Cc3ccccc32)NC(=O)C(F)(F)F)cc(OC)c1OC (configuration not stated),·,–,·,·
CCCNC(=S)Nc1ccc(CC(=O)OC)cc1,–,–,–,–
O=C(Nc1cccc(S(=O)(=O)N2CCCCC2)c1)c1ccc(S(=O)(=O)C(F)F)cc1,-64,4.5µM,28µM,?
Cc1ccccc1Nc1c(-c2cccnc2)nc2cccc(C)n12,-61.6!,–,?,–
CCCN1CCN(c2ncnc3sc(C(=O)Nc4ccc(OC(F)(F)F)cc4)c(C)c23)CC1,–,·,–,–
CCOc1ccccc1NC(=O)CSc1nccn1Cc1ccc(F)cc1,–,·,–,–
Clc1ccc(-c2ccc(/C=N/Nc3cc(N4CCOCC4)nc(N4CCOCC4)n3)o2)cc1,–,6.31µM,?,–
CCCCCCN1C[C@H](O)[C@@H](n2cc(-c3ccc(F)cc3)nn2)C[C@@H]1c1ccc(Cl)cc1,–,·,?,·
S=C(NCCCc1ccccc1)Nc1ccc(Cl)cc1,-98,–,–,–
COc1ccc(CCNc2oc(COc3ccc(Br)cc3)nc2C#N)cc1OC,–,·,31.6µM,·
SMILES,HCMV antiviral,Marburg entry inh,FMDV inh,LASV entry inh
COc1ccc(-n2c(=O)cnc3cnc(OC)nc32)cc1,·,·,–,·
CCN(CC)CCN(C(=O)/C=C/c1cccs1)c1nc2ccc(OC)cc2s1,–,·,–,·
O=C(CSc1ccsc1[N+](=O)[O-])N1CCCCCC1,-72.2,·,–,·
COC(=O)N/N=C/c1c(C)c(C(=O)c2ccc(F)cc2)n2ccccc12,–,?,35µM,?
COC(=O)[C@]12C[C@H](CC(=O)NCCCCc3ccccc3)C(=O)N(Cc3ccccc3)C1=C[C@H](C1CCCC1)O[C@@H]2C,–,·,·,·
COCCCNC(=O)[C@@H](C)N1Cc2ccc(-c3cccc(F)c3)nc2C1=O,–,·,·,·
CCc1ccc(NC(=O)C2CCN(S(=O)(=O)c3c(C)noc3/C=C/c3ccco3)CC2)cc1,?,–,?,–
Cn1cnc([N+](=O)[O-])c1Oc1cccc2ccccc12,–,?,28.2µM,–
CCCOc1ccc([C@@H]2C3CN(C(=O)OCC)CC=C3C(C#N)=C(N)C2(C#N)C#N)cc1OC (some centres not stated),–,–,–,10.3µM
CC(C)Oc1cccc(C2CC(=O)Nc3cc4c(cc32)OCO4)c1 (configuration not stated),–,?,?,?
CN1CCN(c2ccc(C(F)(F)F)cc2NC(=O)c2ccco2)CC1,–,10µM,–,–
CCc1c(C)sc2nc(C(C)C)nc(SCC(=O)N3CCc4ccccc4C3)c12,-90.3,?,·,20.6µM
Cc1cc(-c2ccc(S(=O)(=O)Nc3ccc(Cl)cc3C)cc2)on1,-78,·,–,–
CCN=c1scc(-c2cccs2)n1/N=C/c1cc(OC)ccc1O,-95,?,–,?
